8 compounds from PubChem BioAssay (NCI) can be followed below.

Compounds without any hit were thinned out: in the full panel of roughly 83,000, 20% have a hit.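 The endpoint reported here, percent growth, reads 100 for growth as untreated, 0 for no net growth and -100 for all cells dead.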 Unmarked numbers belong to inactive results. Active and inactive are the calls of the source. How the source made its calls: active means growth percent below 10; inactive means the rest.

What all share (assay): NCI-60 one-dose screen, 48 h (100 = growth as untreated, 0 = no growth, -100 = all killed)
One experiment deals with K-562 leukemia. As to conditions: 10 µM unless noted.
The next experiment relates to MALME-3M melanoma. The settings on record: 10 µM unless noted.
Another experiment concerns MDA-MB-231 breast. As to conditions: 10 µM unless noted.
The next experiment deals with RXF 393 renal. The settings on record: 10 µM unless noted.
The next experiment concerns SF-268 CNS. As to conditions: 10 µM unless noted.
The test system of another experiment is SF-295 CNS. The settings on record: 10 µM unless noted.
Another experiment concerns SF-539 CNS. As to conditions: 10 µM unless noted.
For another experiment, the system named is UACC-257 melanoma. As to conditions: 10 µM unless noted.
The next experiment deals with M14 melanoma. The settings on record: 10 µM unless noted.
The next experiment concerns HCT-15 colon. As to conditions: 10 µM unless noted.
In a further experiment the test system is HT29 colon. The settings on record: 10 µM unless noted.
The subject of the next experiment is SNB-75 CNS. The settings on record: 10 µM unless noted.
A further experiment concerns SNB-19 CNS. The settings on record: 10 µM unless noted.
A further experiment relates to U251 CNS. As to conditions: 10 µM unless noted.
The subject of another experiment is PC-3 prostate. The settings on record: 10 µM unless noted.
A further experiment has as its system SK-MEL-5 melanoma. As to conditions: 10 µM unless noted.
The next experiment deals with UACC-62 melanoma. As to conditions: 10 µM unless noted.
The next experiment deals with LOX IMVI melanoma. The settings on record: 10 µM unless noted.
Another experiment relates to SK-MEL-28 melanoma. As to conditions: 10 µM.
The test system of another experiment is SK-MEL-2 melanoma. The settings on record: 10 µM unless noted.

Regarding `Cc1cc2c(c(C)c1Cl)C(=O)/C(=C/c1ccco1)O2`, the growth with K-562 leukemia was 98.5%; in the experiment on MALME-3M melanoma it was 102%; with MDA-MB-231 breast, 82.3%; in the experiment on RXF 393 renal, 124%; in the experiment on SF-268 CNS, 109%; in the experiment on SF-295 CNS, 109%. The growth is 101% in the experiment on SF-539 CNS; 97.4% with UACC-257 melanoma; 93.2% in the experiment on M14 melanoma; 70.8% in the experiment with HCT-15 colon; 98.3% in the experiment on HT29 colon; 76.7% in the experiment on SNB-75 CNS. The growth is 95.2% with SNB-19 CNS; 96.2% in the experiment on U251 CNS; 98.5% with PC-3 prostate; 69.9% in the experiment on SK-MEL-5 melanoma; 88.7% in the experiment with UACC-62 melanoma; 93% in the experiment with LOX IMVI melanoma. The growth with SK-MEL-28 melanoma is 107%; in the experiment on SK-MEL-2 melanoma, 102%.

Consider `C=C(C)CCC(C)N1CCC(N2CCC(C(=O)NCCc3ccccc3)CC2)CC1` (stereo not given), for which the growth in the experiment with K-562 leukemia was 17%; in the experiment on MALME-3M melanoma, 57.3%; in the experiment on MDA-MB-231 breast it was 69.7%; in the experiment with RXF 393 renal, 47.5%; in the experiment on SF-268 CNS, 57.8%; in the experiment on SF-295 CNS, 79.5%. Besides, the growth with SF-539 CNS is 69%; in the experiment with UACC-257 melanoma, 72.6%; with M14 melanoma, 58%; with HCT-15 colon it was 39.2%; with HT29 colon, 39.3%; in the experiment on SNB-75 CNS, 105%. Moreover, the growth in the experiment on SNB-19 CNS was 102%; with U251 CNS it was 77.4%; in the experiment on PC-3 prostate, 59.7%; with SK-MEL-5 melanoma it was 10.9%; with UACC-62 melanoma, 68.9%; with LOX IMVI melanoma, 63.1%. Further, the growth was 90% in the experiment on SK-MEL-28 melanoma and 99.3% in the experiment on SK-MEL-2 melanoma.

Turning to `CCCCOCc1cc(CN2CCN(C)CC2)c(O)c2ncccc12`, the growth with K-562 leukemia is 50.7%; in the experiment with MALME-3M melanoma, 93.4%; with MDA-MB-231 breast, 47.1%; in the experiment on RXF 393 renal, 69%; in the experiment with SF-268 CNS, 47.9%; with SF-295 CNS, 58.5%. Also, the growth is 53.3% in the experiment on SF-539 CNS; 51.4% in the experiment with UACC-257 melanoma; 41.2% with M14 melanoma; 25.6% in the experiment on HCT-15 colon; 96% with HT29 colon; 68.2% in the experiment on SNB-75 CNS. The growth was 48.6% in the experiment with SNB-19 CNS; 27.8% with U251 CNS; 34.3% with PC-3 prostate; 50.6% with SK-MEL-5 melanoma; 53% with UACC-62 melanoma; 35.9% in the experiment on LOX IMVI melanoma. Besides, the growth in the experiment on SK-MEL-28 melanoma is 74.7%; in the experiment with SK-MEL-2 melanoma, 97.7%.

For the compound `O=C1C(Cl)=C(NCc2ccco2)C(=O)c2ccccc21`, the growth in the experiment on K-562 leukemia is 70.6%; in the experiment with MALME-3M melanoma, 54.6%; with MDA-MB-231 breast it was 68.1%; with RXF 393 renal it was 101%; in the experiment with SF-268 CNS it was 103%; with SF-295 CNS it was 75.8%. The growth was 115% with SF-539 CNS; 58.7% with UACC-257 melanoma; 77.4% with M14 melanoma; 81.3% in the experiment with HCT-15 colon; 67.9% in the experiment on HT29 colon; 87.1% with SNB-75 CNS. Besides, the growth with SNB-19 CNS was 98.8%; in the experiment with U251 CNS it was 70.2%; in the experiment with PC-3 prostate it was 82.7%; in the experiment on SK-MEL-5 melanoma it was -75.6% (active); with UACC-62 melanoma it was 76%; with LOX IMVI melanoma, 16.2%. Besides, the growth with SK-MEL-28 melanoma is 106%; in the experiment on SK-MEL-2 melanoma it was 93.4%.

With `COc1ccc(C(=O)C2CC2c2ccc(Cl)cc2)cc1` (stereo not given), the growth with K-562 leukemia is 76.1%; with MALME-3M melanoma, 94.8%; in the experiment on MDA-MB-231 breast it was 86.4%; with RXF 393 renal, 95.5%; in the experiment on SF-268 CNS, 78.8%; with SF-295 CNS, 141%. Moreover, the growth with SF-539 CNS was 98.6%; in the experiment on UACC-257 melanoma, 94.2%; in the experiment on M14 melanoma it was 92%; in the experiment on HCT-15 colon it was 97.9%; in the experiment on HT29 colon, 104%; in the experiment with SNB-75 CNS it was 75.6%. For the same compound, the growth is 117% in the experiment on SNB-19 CNS; 82.4% in the experiment with U251 CNS; 72.5% with PC-3 prostate; 96.7% with SK-MEL-5 melanoma; 84.9% with UACC-62 melanoma; 91.1% in the experiment on LOX IMVI melanoma. Also, the growth was 107% in the experiment on SK-MEL-28 melanoma and 89% with SK-MEL-2 melanoma.

In the case of `COc1cc(/C=C2\CN(C)C/C(=C\c3cc(CN4CCOCC4)c(O)c(OC)c3)C2=O)cc(CN2CCOCC2)c1O`, the growth in the experiment on K-562 leukemia is 29.1%; with MALME-3M melanoma, 65.6%; in the experiment with MDA-MB-231 breast, 69.5%; with RXF 393 renal, 78%; in the experiment with SF-268 CNS it was 56.9%; in the experiment with SF-295 CNS, 77.1%. In addition, the growth was 34.8% in the experiment with SF-539 CNS; 71.2% with UACC-257 melanoma; 66.4% in the experiment with M14 melanoma; 64.8% in the experiment with HCT-15 colon; 6.39% (active) with HT29 colon; 26.3% in the experiment with SNB-75 CNS. In addition, the growth is 58.5% in the experiment on SNB-19 CNS; 20.7% in the experiment on U251 CNS; 60.8% in the experiment on PC-3 prostate; 72.3% in the experiment with SK-MEL-5 melanoma; 35.8% with UACC-62 melanoma; 11.7% in the experiment on LOX IMVI melanoma. Further, the growth in the experiment with SK-MEL-28 melanoma was 77.3%; with SK-MEL-2 melanoma, 72.2%.

For `COc1cccc2c1C=C1CCCCC3=Cc4c(OC)cccc4OC13O2`, the growth was 17.4% in the experiment on K-562 leukemia; 36.5% with MALME-3M melanoma; 56.7% with MDA-MB-231 breast; 32.8% in the experiment on RXF 393 renal; 50.8% in the experiment with SF-268 CNS; 27.2% with SF-295 CNS. Also, the growth is 39.4% in the experiment on SF-539 CNS; 62.1% in the experiment on UACC-257 melanoma; 27.3% with M14 melanoma; 28.3% in the experiment on HCT-15 colon; 16.3% in the experiment on HT29 colon; -18.1% (active) with SNB-75 CNS. Also, the growth with SNB-19 CNS is 51.3%; in the experiment with U251 CNS, 30.9%; in the experiment with PC-3 prostate, 33.7%; in the experiment with SK-MEL-5 melanoma, 50.3%; in the experiment on UACC-62 melanoma it was 24.2%; with LOX IMVI melanoma, 32.8%. In addition, the growth with SK-MEL-28 melanoma is 53.6%; with SK-MEL-2 melanoma, 48.6%.

`Brc1ccc(Oc2ccc(Nc3ncnc4onc(-c5ccccc5)c34)cc2)cc1`: the growth is 92.4% in the experiment with K-562 leukemia; 103% in the experiment on MALME-3M melanoma; 98.3% with MDA-MB-231 breast; 103% in the experiment on RXF 393 renal; 96.7% in the experiment on SF-268 CNS; 92.2% in the experiment with SF-295 CNS. Besides, the growth in the experiment on SF-539 CNS is 96.2%; in the experiment with UACC-257 melanoma, 98%; in the experiment on M14 melanoma, 98.3%; in the experiment on HCT-15 colon, 103%; in the experiment with HT29 colon it was 95.5%; in the experiment with SNB-75 CNS, 86.7%. In addition, the growth in the experiment on SNB-19 CNS is 106%; with U251 CNS it was 98.9%; in the experiment on PC-3 prostate it was 102%; with SK-MEL-5 melanoma, 92.6%; in the experiment on UACC-62 melanoma it was 88.6%; in the experiment on LOX IMVI melanoma it was 94.5%. The growth in the experiment with SK-MEL-28 melanoma was 97.2%; in the experiment on SK-MEL-2 melanoma, 110%.
